This note sets out measurements from PMC4336329 (PLoS ONE, 2015).

In all, about 310,000 compounds went through this assay and about 14,000 (4.5%) showed an effect of 50% or more. The effect is printed as a negative number. The sample holds strong results, similar compounds and a random draw of the others, so the mix is not that of the screen.
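Note: peak tail current of the secondary pulse compared with the same well before compound.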

Chain of human ether-à-go-go-related gene (hERG) potassium channel (Q12809 whole entry, looked up): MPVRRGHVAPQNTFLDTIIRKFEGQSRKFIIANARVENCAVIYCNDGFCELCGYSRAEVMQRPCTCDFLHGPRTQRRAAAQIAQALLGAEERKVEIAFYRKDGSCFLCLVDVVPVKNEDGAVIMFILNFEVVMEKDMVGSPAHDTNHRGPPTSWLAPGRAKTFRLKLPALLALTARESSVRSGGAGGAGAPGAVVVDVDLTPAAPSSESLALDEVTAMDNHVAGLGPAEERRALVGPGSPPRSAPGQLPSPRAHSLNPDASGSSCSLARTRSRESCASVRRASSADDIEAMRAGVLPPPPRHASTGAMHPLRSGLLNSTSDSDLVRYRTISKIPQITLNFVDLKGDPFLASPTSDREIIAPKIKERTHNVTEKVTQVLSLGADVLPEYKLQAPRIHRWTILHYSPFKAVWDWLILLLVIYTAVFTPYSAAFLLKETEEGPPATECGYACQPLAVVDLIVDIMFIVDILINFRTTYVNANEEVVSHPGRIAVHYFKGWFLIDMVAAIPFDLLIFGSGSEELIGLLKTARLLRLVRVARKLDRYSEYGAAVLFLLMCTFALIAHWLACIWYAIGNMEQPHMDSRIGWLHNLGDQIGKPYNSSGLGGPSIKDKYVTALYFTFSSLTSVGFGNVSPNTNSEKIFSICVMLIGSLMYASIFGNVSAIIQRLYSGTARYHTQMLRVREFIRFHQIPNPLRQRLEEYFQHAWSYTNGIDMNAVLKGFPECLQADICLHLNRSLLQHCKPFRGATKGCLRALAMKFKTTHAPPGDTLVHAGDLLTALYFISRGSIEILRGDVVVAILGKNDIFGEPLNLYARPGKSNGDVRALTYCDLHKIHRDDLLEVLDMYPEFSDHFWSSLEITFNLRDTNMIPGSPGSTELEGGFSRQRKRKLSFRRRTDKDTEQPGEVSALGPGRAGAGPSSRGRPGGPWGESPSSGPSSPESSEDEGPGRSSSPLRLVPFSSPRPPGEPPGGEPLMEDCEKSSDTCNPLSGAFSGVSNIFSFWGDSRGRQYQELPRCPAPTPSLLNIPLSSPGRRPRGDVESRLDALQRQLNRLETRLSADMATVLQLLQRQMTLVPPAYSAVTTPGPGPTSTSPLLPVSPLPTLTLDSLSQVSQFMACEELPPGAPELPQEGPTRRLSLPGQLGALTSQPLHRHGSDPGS

This test addresses human ether-à-go-go-related gene (hERG) potassium channel (human, UniProt Q12809). The experiment in a line: primary screen, population patch clamp on CHO cells stably expressing hERG; higher = less effect of the substance.
With `CCCc1nc(N2CCN(S(=O)(=O)c3ccc(Cl)cc3)CC2)c2c(C)c(C)sc2n1`, the “hERG current change (%, negative = inhibition) at 10uM” value is -17.1%.
On to `CCn1c(CNc2cccc(Cl)c2)nnc1SCC(=O)OC1CCCCC1`, for which the “hERG current change (%, negative = inhibition) at 10uM” value was -25%.
With `CCCn1c(N)c(N(CCOC)C(=O)c2cccc(S(=O)(=O)N3CCCc4ccccc43)c2)c(=O)[nH]c1=O` the figure was 3.29%.
For `CN(C)CCn1c2c(c(SCC(=O)Nc3ccc4c(c3)OCCO4)nc1=O)CCC2`, the “hERG current change (%, negative = inhibition) at 10uM” value is recorded as -16.1%.
To `CS(=O)(=O)c1ccc2nc(NC(=O)c3ccc(Cl)cc3)sc2c1` belongs 6.42%; to `O=C(OCC(=O)N1CCN(C(=O)c2ccco2)CC1)c1cc(S(=O)(=O)Nc2ccc(Cl)cc2)ccc1O`, -64.6%; to `O=C(CSc1nnc(COc2cccc3ccccc23)o1)N1CCN(C(=O)c2ccco2)CC1`, -65.1%.
With `COc1ccc(/C=C(/NC(=O)c2ccc(C)cc2)C(=O)NCc2ccncc2)cc1` the figure was -66.2%.
To `COc1ccc(NC(=O)COC(=O)Cc2c(F)cccc2Cl)cc1` belongs -0.319%; to `CC(C)NC(=O)CCCc1cn(C)c2ccccc12`, 18.1%.
Turning to `CCOC(=O)c1cn(CC(=O)Nc2ccc(OC)cc2OC)nn1`, the “hERG current change (%, negative = inhibition) at 10uM” value is on record as 9.07%.
With `Cc1nc(SCC(=O)N2CCN(C(=O)c3ccco3)CC2)c2c(C)c(C)sc2n1`, the “hERG current change (%, negative = inhibition) at 10uM” value is on record as -66.8%.
With `OCC1(CCOc2ccccc2)CCN(Cc2ccncc2)CC1` the figure was -41.5%; with `O=c1n(Cc2ccc(Cl)cc2)c2sc3c(c2c2ncnn12)CCCC3`, -39.1%.
With `CN(C)S(=O)(=O)c1cccc(NC(=O)c2cc([N+](=O)[O-])ccc2N2CCCCC2)c1` the figure was -53%; with `O=C(CCSc1nnc(-c2ccncc2)o1)Nc1ccccc1Cl`, -10.9%.
With `CCOc1ccc2[nH]c3c(NCCCOC)ncnc3c2c1` the figure was -10%; with `COc1ccc(C(CNC(=O)C(=O)Nc2ccc3c(c2)OCCO3)N2CCN(C)CC2)cc1` (stereo not shown), -45.1%.
For `Cn1c(N)c(N=Nc2ccc(S(N)(=O)=O)cc2)c(=O)n(C)c1=O`, the “hERG current change (%, negative = inhibition) at 10uM” value was determined as 27.6%.
`CCOC(=O)c1sc(NC(=O)CSc2nnnn2-c2ccccc2)c(C(=O)OCC)c1C`: the “hERG current change (%, negative = inhibition) at 10uM” value is recorded as 4.34%.
With `O=C(COc1ccc(S(=O)(=O)N2CCOCC2)cc1)Nc1cccc([N+](=O)[O-])c1` the figure was -39%; with `NC(=S)N=Nc1c(O)n(CCCl)c2ccc(Br)cc12`, -27.4%.
